The record followed here is PubChem BioAssay (NCI).

The panel holds about 83,000 compounds, 20% with a hit somewhere; the sample as a whole holds those more often.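 How to read the values: 0–100, growth inhibition (40 = 60% inhibited); 0, no net growth; -100 to 0, cell death (-40 = 40% of starting cells died; -100 = all dead).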 Activity calls are given as the source filed them. How the source made its calls: active means growth percent below 10; inactive means the rest.

For the first experiment, the system named is HOP-92 NSCLC. The experiment is described as follows: NCI-60 one-dose screen, 48 h (100 = growth as untreated, 0 = no growth, -100 = all killed). To be noted: 10 µM unless noted.
For the molecule `N=C(N)c1ccc(-c2cc(Cl)cc(Cl)c2)cn1`, the growth is 59.3% (inactive).

In the case of `COc1cc(-c2nn(-c3cccc(NC(=O)c4cccc(C(F)(F)F)c4)c3)cc2-c2ccncc2)ccc1Cl`, the growth is -5.59% (active).

Turning to `CN(C)c1oc(C2OC2c2ccccc2)nc1C#N` (stereo not drawn), the growth is 79% (inactive).

Turning to `O=C(NNC(=O)N1c2ccccc2C=Cc2ccccc21)c1ccccc1`, the growth is 103% (inactive).

As to `Cc1ccc(N2CCN(C(C)C(N)=O)CC2)cc1` (stereo not drawn), the growth is 123% (inactive).

As for `C=C(C)[C@@H]1C[C@H](O)Cc2cc(F)ccc2N1`, the growth was 95.6% (inactive).

As to `c1ccc(-c2nnc(-c3ccccn3)s2)nc1`, the growth is 89.7% (inactive).

Consider `C=C1CCC2C(C)(CO)C(O)CCC2(C)C1C/C=C1/C(=O)OCC1Oc1ccccc1C` (stereo not drawn), for which the growth was 118% (inactive).

Turning to `Cc1ccc(S(=O)(=O)C2=C3C(=C(c4ccccc4)c4ccccc43)CN(S(=O)(=O)c3ccc(C)cc3)C2)cc1`, the growth was 3.21% (active).

Take `COc1cc(C(=O)/C=C/c2c(C)n([O-])c3ccc(C(F)(F)F)cc3[n+]2=O)cc(OC)c1OC`: the growth was 87.3% (inactive).

With `COc1ccc(C(=O)n2nc(/C=C/c3ccc(O)c(OC)c3)cc2/C=C/c2ccc(O)c(OC)c2)cc1`, the growth is -10.7% (active).

On to `COc1cc(/C=N\NC(=O)CN2CCN(c3cc4c(cc3F)c(=O)c(C(=O)N/N=C/c3cc(OC)c(OC)c(OC)c3)cn4C3CC3)CC2)cc(OC)c1OC`, for which the growth is -39% (active).

For the molecule `CCCCCCN1CSC(=S)N(CCCCCC)C1`, the growth is 81.5% (inactive).

With `Cc1csc(NC(c2ccc(Br)cc2)c2c(C)nc3ccccn23)n1` (stereo not drawn), the growth is 42.9% (inactive).

For `Fc1ccc(Nc2nc(NCCNc3ccnc4cc(Cl)ccc34)nc(N3CCOCC3)n2)cc1`, the growth is -5.61% (active).

For `Cc1ccc(-c2nc(C#N)c(S(=O)(=O)n3nc(-c4ccccc4)cc3N)o2)cc1`, the growth is 89.1% (inactive).

Take `CCOC(=O)c1ccc2c(c1)c1c(C)c3cccnc3c(C)c1n2C`: the growth is 67.9% (inactive).

With `COc1ccc(-c2nc(SCCC(C)C)nc(Nc3ccc(F)c(Cl)c3)c2C#N)cc1`, the growth is 101% (inactive).

In the case of `N[C@@H]1CCN(C(=O)c2cc3cc(Cl)c(F)c(F)c3[nH]2)C1`, the growth was 74.1% (inactive).

On to `CC(C)(C)c1[nH]nc2c1C(c1cc3ccccc3[nH]c1=O)Nc1cc(C(=O)Nc3ccc(Cl)cc3)ccc1N2` (stereo not drawn), for which the growth was 86.1% (inactive).

Turning to `Cc1ccc(S(=O)(=O)NCCNc2nccc(-c3c(-c4cccc(N)c4)nc4sccn34)n2)cc1`, the growth is 94% (inactive).

On to `CN(C)c1ncnc2c1ccn2C1OC(CO)C(O)C1O` (stereo not drawn), for which the growth was -6.76% (active).

`C/C(=C\c1ccc(OCC(=O)O)c(Cl)c1Cl)[N+](=O)[O-]`: the growth is 104% (inactive).

With `COc1ccc(/C=C/c2c(C(C)=O)c(C)nc3ccccc23)cc1`, the growth is 79.3% (inactive).

In the case of `COc1ccc(Nc2nn3c(C)cc(C)nc3c2C(=O)Nc2ccc(C)cc2)c(OC)c1`, the growth was 87.1% (inactive).

As to `Cc1[nH]c2ccc(F)cc2c1CCNC(=O)C1CCN(C(=O)c2ccccc2)C1` (stereo not drawn), the growth was -0.166% [25 µM] (active).

As to `N#Cc1c(Nc2ccccc2)nc2n(c1=O)-c1ccccc1Sc1ccccc1-2`, the growth was 58.7% (inactive).

With `C=C1CC2(OC1=O)C(=O)N(CCCN1C(=O)C3(CC(=C)C(=O)O3)c3ccccc31)c1ccccc12` (stereo not drawn), the growth was -27% (active).

Consider `C=C(C)[C@@H]1CC[C@]2(C(=O)O)CC[C@]3(C)[C@H](CC[C@@H]4[C@@]5(C)C[C@@H](CC#Cc6ccc(C(F)(F)F)cc6)[C@H](O)C(C)(C)[C@@H]5CC[C@]43C)[C@@H]12`, for which the growth is -16.9% (active).

For `CCCCCCCCC(C)OC(=O)c1nn(C(C)=O)c2ccccc12` (stereo not drawn), the growth is 98.7% (inactive).

Regarding `Oc1ccc2cc(Br)ccc2c1-c1c(O)ccc2cc(Br)ccc12`, the growth is 20% (inactive).

With `COc1ccc(-c2cn(-c3cccc(C(=O)/C=C/c4cc(OC)c(OC)c(OC)c4)c3)c(=O)[nH]2)cc1OC`, the growth was 61.2% (inactive).

In the case of `N/C(=N\C(N)=N\c1nc2ccccc2s1)c1cccc(Br)c1`, the growth is 96.7% (inactive).

On to `c1cc2[nH]ncc2cc1-c1nc2ccc3[nH]ncc3c2c2c1CCC2`, for which the growth is 42.5% (inactive).

With `O=C(Nc1ccc(Cl)c(Cl)c1)NS(=O)(=O)c1cnccc1Oc1ccc(F)cc1`, the growth is 52.7% (inactive).

As to `Cc1ccc(C(=O)NCCCNc2nccc(-n3ccc4cccnc43)n2)cc1`, the growth is 96.4% (inactive).

For the molecule `CC(C)(C)n1cc(-c2ccnc(NCCCNS(=O)(=O)c3ccccc3)c2)c(-c2cccc(O)c2)n1`, the growth was 77.7% (inactive).

For `COc1ccc(C(=O)c2cc(OC)c(OC)c(OC)c2OC)cc1O`, the growth is 60.4% (inactive).

For the molecule `C=C1C(=O)O[C@@H]2[C@@H]3O[C@@](C)(CC/C=C(\C)CCC[C@@H]2C)[C@H](O)C[C@@H]13`, the growth is 1.79% (active).

In another experiment the test system is NCI-H522 lung. The experiment is described as above. The settings on record: 10 µM unless noted.
`N=C(N)c1ccc(-c2cc(Cl)cc(Cl)c2)cn1`: the growth is 90.1% (inactive).

For `COc1cc(-c2nn(-c3cccc(NC(=O)c4cccc(C(F)(F)F)c4)c3)cc2-c2ccncc2)ccc1Cl`, the growth is -42.3% (active).

Take `CN(C)c1oc(C2OC2c2ccccc2)nc1C#N` (stereo not drawn): the growth was 87.7% (inactive).

Regarding `O=C(NNC(=O)N1c2ccccc2C=Cc2ccccc21)c1ccccc1`, the growth was 94% (inactive).

For `Cc1ccc(N2CCN(C(C)C(N)=O)CC2)cc1` (stereo not drawn), the growth is 90.7% (inactive).

As for `C=C(C)[C@@H]1C[C@H](O)Cc2cc(F)ccc2N1`, the growth is 93.7% (inactive).

As to `c1ccc(-c2nnc(-c3ccccn3)s2)nc1`, the growth was 96.1% (inactive).

Take `C=C1CCC2C(C)(CO)C(O)CCC2(C)C1C/C=C1/C(=O)OCC1Oc1ccccc1C` (stereo not drawn): the growth is 23.8% (inactive).

In the case of `Cc1ccc(S(=O)(=O)C2=C3C(=C(c4ccccc4)c4ccccc43)CN(S(=O)(=O)c3ccc(C)cc3)C2)cc1`, the growth is -45.9% (active).

Regarding `COc1cc(C(=O)/C=C/c2c(C)n([O-])c3ccc(C(F)(F)F)cc3[n+]2=O)cc(OC)c1OC`, the growth is -82.1% (active).

For `COc1ccc(C(=O)n2nc(/C=C/c3ccc(O)c(OC)c3)cc2/C=C/c2ccc(O)c(OC)c2)cc1`, the growth is -6.8% (active).

Consider `COc1cc(/C=N\NC(=O)CN2CCN(c3cc4c(cc3F)c(=O)c(C(=O)N/N=C/c3cc(OC)c(OC)c(OC)c3)cn4C3CC3)CC2)cc(OC)c1OC`, for which the growth is 8.22% (active).

`CCCCCCN1CSC(=S)N(CCCCCC)C1`: the growth is 101% (inactive).

Take `Cc1csc(NC(c2ccc(Br)cc2)c2c(C)nc3ccccn23)n1` (stereo not drawn): the growth is 89.3% (inactive).

For the molecule `Fc1ccc(Nc2nc(NCCNc3ccnc4cc(Cl)ccc34)nc(N3CCOCC3)n2)cc1`, the growth was 48.1% (inactive).

For the molecule `Cc1ccc(-c2nc(C#N)c(S(=O)(=O)n3nc(-c4ccccc4)cc3N)o2)cc1`, the growth is -12% (active).

As to `CCOC(=O)c1ccc2c(c1)c1c(C)c3cccnc3c(C)c1n2C`, the growth is 49.1% (inactive).

`COc1ccc(-c2nc(SCCC(C)C)nc(Nc3ccc(F)c(Cl)c3)c2C#N)cc1`: the growth was 84.5% (inactive).

For the molecule `N[C@@H]1CCN(C(=O)c2cc3cc(Cl)c(F)c(F)c3[nH]2)C1`, the growth is 80.1% (inactive).

As for `CC(C)(C)c1[nH]nc2c1C(c1cc3ccccc3[nH]c1=O)Nc1cc(C(=O)Nc3ccc(Cl)cc3)ccc1N2` (stereo not drawn), the growth is 74.5% (inactive).

Turning to `Cc1ccc(S(=O)(=O)NCCNc2nccc(-c3c(-c4cccc(N)c4)nc4sccn34)n2)cc1`, the growth was 83.5% (inactive).

Turning to `CN(C)c1ncnc2c1ccn2C1OC(CO)C(O)C1O` (stereo not drawn), the growth was 90.9% (inactive).

In the case of `C/C(=C\c1ccc(OCC(=O)O)c(Cl)c1Cl)[N+](=O)[O-]`, the growth is 83.4% (inactive).

For `COc1ccc(/C=C/c2c(C(C)=O)c(C)nc3ccccc23)cc1`, the growth is 61.2% (inactive).

On to `COc1ccc(Nc2nn3c(C)cc(C)nc3c2C(=O)Nc2ccc(C)cc2)c(OC)c1`, for which the growth was 88.6% (inactive).

Take `Cc1[nH]c2ccc(F)cc2c1CCNC(=O)C1CCN(C(=O)c2ccccc2)C1` (stereo not drawn): the growth was 95.1% [25 µM] (inactive).

For `N#Cc1c(Nc2ccccc2)nc2n(c1=O)-c1ccccc1Sc1ccccc1-2`, the growth was 75.2% (inactive).

Regarding `C=C1CC2(OC1=O)C(=O)N(CCCN1C(=O)C3(CC(=C)C(=O)O3)c3ccccc31)c1ccccc12` (stereo not drawn), the growth was -78% (active).

`C=C(C)[C@@H]1CC[C@]2(C(=O)O)CC[C@]3(C)[C@H](CC[C@@H]4[C@@]5(C)C[C@@H](CC#Cc6ccc(C(F)(F)F)cc6)[C@H](O)C(C)(C)[C@@H]5CC[C@]43C)[C@@H]12`: the growth was -19.1% (active).

As to `CCCCCCCCC(C)OC(=O)c1nn(C(C)=O)c2ccccc12` (stereo not drawn), the growth was 90.1% (inactive).

`Oc1ccc2cc(Br)ccc2c1-c1c(O)ccc2cc(Br)ccc12`: the growth was 53.9% (inactive).

Regarding `COc1ccc(-c2cn(-c3cccc(C(=O)/C=C/c4cc(OC)c(OC)c(OC)c4)c3)c(=O)[nH]2)cc1OC`, the growth was 74.4% (inactive).

`N/C(=N\C(N)=N\c1nc2ccccc2s1)c1cccc(Br)c1`: the growth was 80% (inactive).

Regarding `c1cc2[nH]ncc2cc1-c1nc2ccc3[nH]ncc3c2c2c1CCC2`, the growth was 6.78% (active).

On to `O=C(Nc1ccc(Cl)c(Cl)c1)NS(=O)(=O)c1cnccc1Oc1ccc(F)cc1`, for which the growth was 20.2% (inactive).

With `Cc1ccc(C(=O)NCCCNc2nccc(-n3ccc4cccnc43)n2)cc1`, the growth is 88% (inactive).

`CC(C)(C)n1cc(-c2ccnc(NCCCNS(=O)(=O)c3ccccc3)c2)c(-c2cccc(O)c2)n1`: the growth was 45% (inactive).

In the case of `COc1ccc(C(=O)c2cc(OC)c(OC)c(OC)c2OC)cc1O`, the growth was -0.0983% (active).

As to `C=C1C(=O)O[C@@H]2[C@@H]3O[C@@](C)(CC/C=C(\C)CCC[C@@H]2C)[C@H](O)C[C@@H]13`, the growth was -16.5% (active).
